Source: PubChem
Pf apPOL inh = Pf-apPOL DNA polymerase inhibition; Recombinant Pf-apPOL, molecular beacon fluorescence, 1.5 h; inhibition, % at 10 µM; AID 1794808; actives 0.25% (n = 210,000)
mHTT-CaM PPI inh = mHTT-calmodulin interaction abrogation. AlphaScreen His-mHTT/GST-CaM binding, luminescence. inhibition, % at 15 µM. actives 3.6% (n = 190,000). AID 1671202
A number is an active result; . = inactive; / = no result given; ! = not confirmed by another sample. A selection: hits, their analogues and other compounds. The true share with any hit is near 3.6%. Rule as the data show it: active = inhibition above about 50%; inactive = the rest.

SMILES	Pf apPOL inh	mHTT-CaM PPI inh
COc1ccc(NC(=O)CSc2nc3[nH]ncc3c(=O)n2-c2ccc(Cl)cc2)c(OC)c1	.	.
Cn1c(=O)c(C(=O)NC2CCCC2)nc2cccnc21	.	.
CC1=NN(c2nc(-c3ccccc3O)cs2)C(=O)C1	.	97.5
Cc1ccc(C2=N/C(=C\c3ccccc3C)C(=O)O2)cc1	.	.
COc1ccccc1C(NC(=O)C(C)C)c1ccc2cccnc2c1O (centres undefined)	.	99
Cc1cccc(-c2cc3n(n2)CCCN(C(=O)c2ccncc2)C3)c1	.	.
O=C1Nc2ccccc2/C1=C/c1ccc(Cl)cc1Cl	.	.
C=CSc1sc(Cl)c(N2CCC3(CC2)OCCO3)c1[N+](=O)[O-]	.	67
O=C(NCCO)/C(=C\c1ccc2c(c1)OCO2)NC(=O)c1ccc(Br)cc1	.	.
CC1CCCN(C(=O)c2cc3c(n2C)CCN(Cc2ccc(F)cc2)C3)C1 (centres undefined)	.	58.2
O=[N+]([O-])c1ccc(S(=O)(=O)/C=C/C=C/N2CCCCC2)cc1	.	93.0
C#CCOCC1CCN(C(=O)CSC2CCCC2)CC1	.	.
CCCCNC(=O)CN1C(=O)/C(=C/c2ccc(C(F)(F)F)cc2)Sc2ccccc21	.	.
COc1ccc(/C=C2\CCC3=C2OC(N)=C(C#N)C3c2ccc(OC)cc2)cc1 (centres undefined)	.	63.0
O=C(Nc1ccc2c(c1)OCO2)c1cnn2c1NC(c1cccs1)CC2C(F)(F)F (centres undefined)	75.9	.
O=[N+]([O-])c1ccc(O)c(C2=NNC(c3ccncc3)C2)c1 (centres undefined)	.	.
Cc1cc(C(=O)N2CCC(c3nnc(-c4ccc(F)cc4)o3)CC2)c(C)o1	.	100.0
COc1ccc(-c2cc(C(F)(F)F)n3nc(C(=O)NC(C)C)c(Cl)c3n2)cc1OC	.	.
Oc1c(C=NCCc2ccccc2)[nH]c2ccc(Br)c(Cl)c12	.	86
Cc1cccc(Cn2c(CN3CCC(C(=O)NCc4ccco4)CC3)cc3ccccc32)c1	.	.
CCC(=O)NCc1csc(C2CCN(C(=O)c3ccc(OC)cc3OC)CC2)n1	.	.
Cc1cccc(C(=O)N2CCC(CCOc3ccccc3)CC2)c1	.	.
COc1cccc(CNS(=O)(=O)c2ccc3[nH]c4c(c3c2)CCCCC4)c1	.	73
CC(C)CC(C(=O)Nc1cccc(C(F)(F)F)c1)N1C(=O)c2ccccc2C1=O (centres undefined)	.	57
CCN1CCN(CC(=O)N2CCCc3c2c(=O)oc2ccc(O)cc32)CC1	.	.
SMILES	Pf apPOL inh	mHTT-CaM PPI inh
c1nc(NC2CCCCC2)c2c3c(sc2n1)CCC3	.	.
O=[N+]([O-])c1cc(C(F)(F)F)cc([N+](=O)[O-])c1Sc1nnnn1-c1ccccc1	.	100
Cc1ccc(C(=O)Nc2c3c(nn2-c2ccc(C)cc2C)CSC3)cc1	.	.
COc1ccc(NC(=O)CSc2nccc(N3CCCC3)n2)cc1Cl	.	.
O=C1CCCC2=C1C(c1cc(Br)ccc1O)C1C(=O)c3ccccc3C1=N2 (centres undefined)	.	.
CC(C)C(=O)Oc1coc(CSc2nnc(NC(=O)c3cccs3)s2)cc1=O	73.8	82.4
C(=NN=Cc1cccnc1)c1cccnc1	.	/
COc1ccc(NC(=O)C2=C(C)NC(=O)NC2c2cccs2)c(OC)c1 (centres undefined)	.	.
COc1cc(-c2ccc(/C=C(\C#N)c3nc4ccc(C)cc4[nH]3)o2)c(OC)cc1Cl	.	.
O=C(Nc1ccccc1)N1CC(C(=O)N2CCCC2)C2(CCOCC2)C1 (centres undefined)	.	.
O=C(NC1CC(O)C(CO)C1)c1cnc2ccccc2n1 (centres undefined)	.	.
CCc1ccc(C2N(c3cc(Cl)ccc3OC)C(=O)C3CCCN32)cc1 (centres undefined)	.	.
CN(CCO)CCCCOc1ccc2c(c1)C(=O)c1cc(OCCCCN(C)CCO)ccc1-2	.	60
COc1cccc(-c2nc(C=Nc3cc(Cl)ccc3C)c(O)o2)c1	.	.
COCCN1C(=O)C2(SCCN2C(=O)c2ccc(OC)cc2)c2ccccc21 (centres undefined)	.	.
CC(=O)OCC(OC(C)=O)C(OC(C)=O)C(OC(C)=O)C(OC(C)=O)C(=O)N1CCOCC1 (centres undefined)	.	/
Cc1nn(-c2ccc(C(=O)N3CCN(c4cccc(Cl)c4)CC3)cc2)c2c1C(=O)CCC2	.	83
CCC(C)NC(=O)CSc1nc2ccsc2c(=O)n1-c1ccc(Br)cc1 (centres undefined)	.	.
O=C1Nc2ccc(Br)cc2/C1=C/c1ccc(F)cc1	.	.
COc1ccc(C2NC(=O)NC(C)=C2C(=O)Nc2ccc(C)c(Cl)c2)cc1OC (centres undefined)	.	54
COc1ccc(NCN2C(=O)S/C(=C\c3ccccc3OC)C2=O)cc1	.	52
N#CC1=C(N)OC2=C(CC/C2=C\c2cccc(F)c2)C1c1cccc(F)c1 (centres undefined)	.	94.0
COc1cccc(C2CN(C(=O)c3cccs3)CC2C(=O)N2CCOCC2)c1 (centres undefined)	.	.
O=C(NCc1cccnc1)c1nc(-c2ccc(Cl)cc2)n2c1CCCCC2	.	.
O=C1Nc2ccccc2C1=Nc1ccc(C(=O)c2ccccc2)cc1	.	.
SMILES	Pf apPOL inh	mHTT-CaM PPI inh
COc1ccccc1CC(=O)Nc1cnc(C)nc1	.	.
NS(=O)(=O)c1ccc(CCNC2CC(=O)N(c3ccccc3)C2=O)cc1 (centres undefined)	.	.
COCC(=O)N1CCCC(c2nc(CCNC(C)=O)cs2)C1 (centres undefined)	.	.
CCN1CCc2c(sc(N)c2C#N)C1	.	.
CC(=O)NC(c1ccc(C(C)C)cc1)c1ccc2cccnc2c1O (centres undefined)	.	100
O=C(Nc1ccccc1[N+](=O)[O-])NC1(C(F)(F)F)Oc2ccccc2O1	.	.
COc1ccccc1CC(=O)N1CCc2c(c(-c3nc(C)no3)nn2C)C1	.	.
CCC(=O)N1CCc2cc(Br)cc(S(=O)(=O)CCC(=O)O)c21	.	.
COc1ccc(-c2nc(C)cc(C)c2CNC(=O)c2cccs2)cc1	.	.
CC1=NN(c2ccccc2)C(=O)/C1=C/c1cccnc1	.	.
CC(C)C[C@@H](CSc1ccc(Br)cc1)N1CCN(CCc2ccccc2)CCC1=O	.	.
COc1ccc(OC)c(CCC(=O)O)c1	.	.
CC1=C(/C=C/c2ccc(Cl)cc2Cl)C(=O)c2ccccc2C1=O	.	67.8
COc1ccc(C=C2Oc3c(ccc4c3CN(Cc3ccco3)CO4)C2=O)cc1OC	.	58
O=C(Nc1c2c(nn1-c1cccc(Cl)c1)CSC2)c1ccco1	.	67
Cc1nc(CC(=O)NC2CCc3[nH]c4cc(Cl)cc(Cl)c4c3C2)c(C)s1 (centres undefined)	.	77.6
COc1ccc2nc(NC(=O)C3CC(=O)N(c4cccc(NC(C)=O)c4)C3)sc2c1 (centres undefined)	.	.
CC1CCCN(CCCNC(=O)CN2N=C(c3ccc(Cl)cc3)CCC2=O)C1 (centres undefined)	.	.
CC1=CC(c2ccc(Cl)cc2)n2nc(NC(=O)c3ccccc3)nc2N1 (centres undefined)	.	.
COc1ccc(-c2nc3c(c(=O)[nH]2)CCN(C(=O)c2cc(-c4ccccc4)n[nH]2)C3)cc1	.	.
